The values that follow come from PubChem BioAssay AID720542 (National Center for Advancing Translational Sciences (NCATS), 2013).

The structures appear in SMILES notation. Among all 360,000 compounds or so, about 740 (0.21%) were called active. Another 2% or so got no clear call; they are omitted. For the sample, actives were picked, then their nearest neighbours and some compounds at random. Unmarked numbers belong to inactive results. Calls follow the shape of the dose curve; as a rule, active = well fitted inhibition curve with a large enough effect; inconclusive = small, poorly fitted or top-dose-only effect; inactive = no such curve, though single readings can be large or run the other way.
Potency is read from the fitted curve at half-maximal effect.

This assay relates to Plasmodium falciparum AMA1 (3D7) - RON2 peptide interaction. Briefly: qHTS for Inhibitors of AMA1-RON; Towards Development of Antimalarial Drug Lead: Primary Screen. Also: nearly all actives have a fitted effect of over 45% in size.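 As to activity change, negative = inhibition: 0% = vehicle wells and -100% = peptide control.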 The conditions noted are these: AlphaScreen AMA1-biotinylated RON2 peptide binding; series mostly up to 58.2 µM; activity change, negative = inhibition: at the top concentration. An excerpt:
Plasmodium, the causative agent of malaria, is one of the world's deadliest parasitic diseases. Currently there is no vaccine available and there is widespread resistance to common anti-malarial drugs. This warrants novel, alternative approaches for developing improved therapy. During infection, one such essential interaction is between two parasite proteins, the apical membrane antigen1 (AMA1) that is translocated onto the merozoite surface and the rhoptry neck protein 2 (RON2), which is transferred to the red blood cells (RBC) membrane during invasion (Besteiro et.al., 2009). Recently, the Miller lab has shown that the interaction between AMA1 and RON2 is essential for junction formation of the parasite with the host cell (Srinivasan et.al., 2011). The binding of the RON2 peptide to the hydrophobic pocket in AMA triggers the formation of the moving junction which provides a firm anchor for the parasite to pull itself into the RBC using its actin-myosin motor; an irreversible step that commits the parasite for invasion. Only one AMA1 and RON2 genes exists in Plasmodium and there are no alternate pathways. Moreover, the region corresponding to RON2 peptide is conserved in all P. falciparum isolates for which sequences are available. The key residues in the AMA1 hydrophobic pocket that binds RON2 are also conserved and indicate a functional constraint governing this essential step in invasion since a short RON2 peptide (RON2L) corresponding to the binding region on AMA1 is sufficient to compete with the native RON2 protein and inhibits invasion (Tonkin et.al, 2011). Therefore, developing small molecule inhibitors of this interaction offers a promising target opening a new arena for anti-malarial therapeutics drug design.
In collaboration with the Miller lab, a quantitative High Throughput Screen using the AlphScreen technology was developed using a recombinant his-tagged AMA1 and a biotinylated RON2 peptide. This fluorescent screen was assayed against the NIH Molecular Libraries Small Molecule Repository (MLSMR). Inhibition of this protein-protein interaction is the desired outcome of this assay. However, due the limitations of this AlphaScreen assay, a large number of artifacts were observed. An AlphaScreen counterscreen was run to identify the true inhibitors, triage compound activity, and weed out false positives.
NIH Chemical Genomics Center [NCGC]
NIH Molecular Libraries Probe Centers Network [MLPCN]
Assay Submitter (PI): Louis Miller, National Institute of Allergy and Infectious Disease (NIAID)
Two microliters of his-tagged AMA1 3D7 allele protein (final concentration 25 nM) was dispensed into a 1,536-well assay plate. Small molecules and positive control peptides were pin-transferred (23 nL or 46 nL) via Kalypsys pin-tool equipped with a 1,536-pin array, resulting in final compound and peptide concentration ranges of 91.5 nM - 57.2 µM, and 15.6 nM - 2.00 µM, respectively. Unlabeled RON2 peptide or R1 peptide ([…]) that specifically binds the 3D7 AMA1 was used as a positive control that inhibited the binding of RON2L to AMA1. After 15 minutes incubation, 1 uL of biotinylated RON2 peptide (final concentration 25 nM) or buffer were dispensed and the assay plate was incubated for an additional 30 minutes at room temperature and protected from light. This was followed by an addition of 1 uL mixture of donor and acceptor beads (10 ug/mL final concentrations for each). The plates were incubated for 30 min at room temperature and read using the EnVision(R) plate reader (PerkinElmer). Maximum inhibition response was normalized to the positive control signal while no inhibition response was normalized to the DMSO treated wells.
As for `O=C(NC1CCCC1)C(NS(=O)(=O)c1ccc(Br)s1)c1ccccc1` (stereo not given), the “activity change, negative = inhibition” value was 4.01%.
Still for that read-out and setting: the same measure for `COc1ccc(CNC(=O)C[C@H]2C[C@H](C(=O)N3CCOCC3)[C@@]3(C)c4[nH]c5cc(CCC(=O)N(C)C)ccc5c4CCN3C2=O)cc1OC`: 11.3%; for `CCc1ccc(S(=O)(=O)Nc2cc3c(cc2N2CCCCC2)n(C)c(=O)c(=O)n3C)cc1`: -3.11%.
As for `O=C(NCCOc1ccccc1F)Nc1ccc(Br)cc1`, the “activity change, negative = inhibition” value is -2.52%.
Still for that read-out and setting: the same measure for `Cc1ncoc1C(=O)NCCC(c1ccccc1)c1ccccc1`: -4.05%; for `COC(=O)Nc1ncc(CN2CCCCC2)s1`: 11.8%; for `COc1ccc(CN2C(=O)C(C)S/C2=N/N=C/c2ccco2)cc1` (stereo not given): -10.8%.
Turning to `COCCNC(=O)Nc1ccc2nc(-c3ccco3)c(-c3ccco3)nc2c1`, the Potency was 7.08 µM (active).
In the case of `O=C(Nc1ccc2c(c1)nc1n2CCCCC1)c1cc(S(=O)(=O)N2CCOCC2)ccc1Cl`, the “activity change, negative = inhibition” value was -0.329%.
`C=CC(=O)Nc1ccc(Nc2ccnc(Nc3ccc(N4CCN(C)CC4)cc3)n2)cc1`: the Potency is 15.8 µM (active).
Turning to `O=C(O)c1ccc2c(=O)n3c(nc2c1)/C(=C/c1ccc(OC(F)F)cc1OC(F)F)CC3`, the Potency was 20 µM (active).
In the case of `C=CCNc1nc(N)c(C(=C(C#N)C#N)c2ccccc2)s1`, the “activity change, negative = inhibition” value was 19.2%.
The same measure, in the same setting: with `COc1ccc(-c2nc3c(s2)CCc2onc(-c4ccc(Br)cc4)c2-3)cc1` the figure was 7.5%.
As to `CC(=O)c1c(C)[nH]c(C(=O)OCC(=O)Nc2cc(S(=O)(=O)N3CCCCC3)ccc2C)c1C`, the “activity change, negative = inhibition” value was 6.19%.
Same read-out and setting: the same measure for `CC1=C(C(=O)Nc2ccc(Cl)cc2)C(c2ccco2)NC(=O)N1` (stereo not given): 5.1%.
Turning to `Cc1nc([N+](=O)[O-])nn1C12CC3CC(CC(Br)(C3)C1)C2`, the “activity change, negative = inhibition” value was -0.205%.
`Cc1cc(O)c(C(=O)/C=C/c2c(F)c(F)c(F)c(F)c2F)c(=O)o1`: the “activity change, negative = inhibition” value is 61.5%.
Same read-out and setting: with `Cc1cc(NC(=O)CCS(=O)(=O)c2ccc(F)cc2)no1` the figure was -10%.
In the case of `CC(C)(C)c1nnc(N/N=C/c2ccc(O)cc2)n(N)c1=O`, the “activity change, negative = inhibition” value is 46.9%.
Still for that read-out and setting: with `CC(C)C(O)C1CCN(Cc2nc(Cc3ccccc3Cl)no2)CC1` (stereo not given) the figure was 45.3%.
Regarding `CCCCN(C(=O)CSCc1ccc(C)cc1)c1c(N)n(Cc2ccccc2)c(=O)[nH]c1=O`, the “activity change, negative = inhibition” value was -24.8%.
Same read-out and setting: the same measure for `CN1OC[C@@H]2CN(S(=O)(=O)c3cccc(C(F)(F)F)c3)[C@H](c3ccc(-c4cc5ccccc5o4)cc3)C[C@@H]21`: 6.6%.
In the case of `COc1cc(C(=O)NNC(=O)CN2C(=O)NC3(CCCC3)C2=O)cc(OC)c1OC`, the “activity change, negative = inhibition” value was 23.7%.
The same measure, in the same setting: the same measure for `COc1ccc(OC)c(C2C3=C(N=c4s/c(=C\c5cccc(O)c5)c(=O)n42)c2ccccc2CC3)c1` (stereo not given): -12.8%; for `CC1(C(=O)NCC2CCOCC2)Cc2c(-c3cccc(C(N)=O)c3)ccnc2O1` (stereo not given): -0.312%; for `O=[N+]([O-])c1ccc(Sc2n[nH]c(-c3ccco3)n2)nc1`: 6.13%.
Same read-out and setting: with `CC(CC(=O)Nc1ccc(F)cc1F)S(=O)(=O)c1ccc2c(c1)NC(=O)CO2` (stereo not given) the figure was -11.5%; with `CS(=O)(=O)c1ccc(Cl)c(NC(=O)COC(=O)c2ncc(Cl)c(Cl)c2Cl)c1`, 7.73%.
With `Oc1ccc2ccccc2c1N=Nc1nccs1`, the Potency is 28.2 µM (active).
With `Cc1cccc(CSc2nc3c(c(=O)n2C)SCC3)c1`, the “activity change, negative = inhibition” value is -14.7%.
Still for that read-out and setting: the same measure for `Cc1ccc(N(C(=O)Cc2cccs2)C(C(=O)NCC2CCCO2)c2ccncc2)cc1` (stereo not given): 8.2%.
Take `CN(C)c1ccc(C(CC(=O)O)C(=O)O)cc1` (stereo not given): the “activity change, negative = inhibition” value was -25.3%.
The same measure, in the same setting: the same measure for `CCCOc1cc(C)c(S(=O)(=O)n2nnc3ccccc32)cc1C`: 7.11%; for `CSc1nnc2c(n1)OC(c1cn(C)c3ccccc13)N(C(C)=O)c1ccccc1-2` (stereo not given): 5.41%.
Consider `Cc1ccccc1NC(=O)COC(=O)c1cc(C)n(C2CC2)c1C`, for which the activity change, negative = inhibition is 4.53% [at 11.6 µM].
As for `C#CCOCCOCCOCCNc1nc(N2CCN(C(=O)C([C@@H](C)CC)n3cc(C(N)COC(=O)C(F)(F)F)nn3)CC2)nc(N2CCN(C(=O)[C@H](Cc3ccc(O)cc3)n3cc(C(N)[C@H](C)CC)nn3)CC2)n1` (stereo not given in full), the “activity change, negative = inhibition” value is 13.4%.
The same measure, in the same setting: the same measure for `CN(Cc1c(F)cccc1Cl)C(=O)COC(=O)Cn1cnc2ccccc2c1=O`: 10.2%; for `O=S(=O)(c1ccc(Br)cc1)c1nc(-c2ccccc2)oc1NCc1cccnc1`: -2.21%.
The same measure, in the same setting: with `CC(C)(C)c1ccc(NC(=O)COC(=O)CCc2nc3ccccc3c(=O)[nH]2)cc1` the figure was -19.8%; with `O=C(CSc1nnc(-c2cccs2)n1Cc1ccccc1)N1CCc2ccccc2C1`, -1.23%.
With `O=C(Nc1ccc(N2CCN(C(=O)c3cccs3)CC2)cc1)c1cccnc1Cl`, the “activity change, negative = inhibition” value is -6.85%.
Same read-out and setting: the same measure for `CCOC(=O)C1CCCN(C(=O)c2ccc(CS(=O)(=O)c3ccc(Br)cc3)o2)C1` (stereo not given): -3.02%; for `CCn1c(SCC(=O)NC2=NCCS2)nnc1C(C)NC(=O)c1ccccc1F` (stereo not given): 6.74%; for `CCCC1CC(C)(C(=O)Cn2[nH]c(=O)ccc2=O)OC1=O` (stereo not given): 2.13%.
For `Nc1ccc2nc3c(=O)[nH]c(=S)[nH]c3nc2c1`, the Potency was 1.41 µM (active).
In the case of `O=S(=O)(Nc1cc(S(=O)(=O)N2CCOCC2)ccc1N1CCCC1)c1cccs1`, the “activity change, negative = inhibition” value was 21.9%.
Still for that read-out and setting: with `COc1cccc(N(C(=O)c2snc(C(N)=O)c2N)C(C(=O)NCC2CCCO2)c2c[nH]c3ccccc23)c1` (stereo not given) the figure was -5.17%.
Take `CN(Cc1ccccc1F)c1cc2c(c3c1ccn3C)C1CCC2O1` (stereo not given): the Potency is 31.6 µM (active).
For the compound `CCCC1(C(=O)OC)NC(c2ccco2)C2C(=O)N(C)C(=O)C21` (stereo not given), the “activity change, negative = inhibition” value is -5.83%.
Same read-out and setting: with `COCCN(CC(=O)Nc1ccccc1C)S(=O)(=O)c1ccc(S(=O)(=O)N2CCCC2)cc1` the figure was 2.33%.
